Where a name gives a salt, the structure may show the parent alone.
system: Danio rerio larvae (5 dpf); assay: startle response to 20-s acoustic pulses, difference vs DMSO (percentage points (treated minus DMSO)); higher = more of the behaviour than the DMSO vehicle control; details: 10 µM; exposure time: 3 h pre-incubation + 3 h imaging
Summary of the method: (§1)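 Library drugs were diluted 1000× from DMSO stocks into egg water to reach 10 µM and applied to 5-dpf wild-type zebrafish larvae in 96-well ProxiPlates, 48 larvae per drug. The larvae stayed exposed for 3 h before imaging and for the 3 h of imaging at 28.5 °C. Behaviour scores, given in percentage points, are the treated mean minus the vehicle mean for movement and upper-half location.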

| Structure (SMILES) | startle response to 20-s acoustic pulses |
| --- | --- |
| OCCN1C[C@H](O)[C@@H](O)[C@H](O)[C@H]1CO [Miglitol] | -1.17 |
| O=C1CCc2cc(OCCCCc3nnnn3C3CCCCC3)ccc2N1 [Cilostazol] | 2.19 |
| Clc1ccc(COC(Cn2ccnc2)c2ccc(Cl)cc2Cl)c(Cl)c1 (stereo unspecified) [Miconazole nitrate] | 4.56 |
| O=C(O[C@@H]1C[C@@H]2C[C@H]3C[C@H](C1)N2CC3=O)c1c[nH]c2ccccc12 [Dolasetron mesylate] | 2.42 |
| N#Cc1ccc2[nH]cc(CCCCN3CCN(c4ccc5oc(C(N)=O)cc5c4)CC3)c2c1 [Vilazodone hydrochloride] | -6.5 |
| C[C@]12CC[C@@H]3c4ccc(O)cc4C[C@@H](CCCCCCCCC[S+]([O-])CCCC(F)(F)C(F)(F)F)[C@H]3[C@@H]1CC[C@@H]2O (stereo partly specified) | 0.769 |
| CC(C)(C)NC(=O)[C@@H]1C[C@@H]2CCCC[C@@H]2CN1C[C@@H](O)[C@H](Cc1ccccc1)NC(=O)[C@H](CC(N)=O)NC(=O)c1ccc2ccccc2n1 [Saquinavir mesylate] | 0.0193 |
| CCCCCCCN(CC)CCCC(O)c1ccc(NS(C)(=O)=O)cc1 (stereo unspecified) [Ibutilide hemifumarate] | -3.17 |
| COc1c(C)c2c(c(O)c1C/C=C(\C)CCC(=O)O)C(=O)OC2 [Mycophenolic acid] | 2.15 |
| Clc1ccccc1C(c1ccccc1)(c1ccccc1)n1ccnc1 [Clotrimazole] | 4.06 |
| CCCCC(=O)N(Cc1ccc(-c2ccccc2-c2nnn[nH]2)cc1)[C@H](C(=O)O)C(C)C [Valsartan] | -0.147 |
| Cc1nc(Nc2ncc(C(=O)Nc3c(C)cccc3Cl)s2)cc(N2CCN(CCO)CC2)n1 [Dasatinib] | 0.79 |

system: Danio rerio larvae (5 dpf); assay: optomotor response to fast red moving lines, difference vs DMSO (percentage points (treated minus DMSO)); higher = more of the behaviour than the DMSO vehicle control; details: 10 µM; exposure time: 3 h pre-incubation + 3 h imaging
Summary of the method: as §1

| Structure (SMILES) | optomotor response |
| --- | --- |
| COc1ccccc1Oc1c(NS(=O)(=O)c2ccc(C(C)(C)C)cc2)nc(-c2ncccn2)nc1OCCO [Bosentan] | 0.298 |
| OCCN1C[C@H](O)[C@@H](O)[C@H](O)[C@H]1CO [Miglitol] | -3.78 |
| COc1ccc([C@@H]2Sc3ccccc3N(CCN(C)C)C(=O)[C@@H]2OC(C)=O)cc1 [Diltiazem hydrochloride] | -0.971 |
| O=C1CCc2cc(OCCCCc3nnnn3C3CCCCC3)ccc2N1 [Cilostazol] | -1.51 |
| CC(C)[C@H]1CC[C@H](C(=O)N[C@H](Cc2ccccc2)C(=O)O)CC1 [Nateglinide] | -0.789 |
| Nc1ncn([C@@H]2O[C@H](CO)[C@@H](O)[C@H]2O)c(=O)n1 [5-Azacytidine] | 1.5 |
| Cc1ccc(-c2cc(C(F)(F)F)nn2-c2ccc(S(N)(=O)=O)cc2)cc1 [Celecoxib] | -11.4 |
| CCC(=O)O[C@]1(C(=O)SCF)[C@H](C)C[C@H]2[C@@H]3C[C@H](F)C4=CC(=O)C=C[C@]4(C)[C@@]3(F)[C@@H](O)C[C@@]21C [Fluticasone propionate] | -7.85 |
| CN(C)CCc1c[nH]c2ccc(C[C@H]3COC(=O)N3)cc12 [Zolmitriptan] | -9.74 |
| COc1cc(Nc2c(C#N)cnc3cc(OCCCN4CCN(C)CC4)c(OC)cc23)c(Cl)cc1Cl [Bosutinib] | 1.89 |
| CC(C)(C)NC(=O)[C@@H]1C[C@@H]2CCCC[C@@H]2CN1C[C@@H](O)[C@H](Cc1ccccc1)NC(=O)[C@H](CC(N)=O)NC(=O)c1ccc2ccccc2n1 [Saquinavir mesylate] | -8.88 |
| C[C@@H]1C[C@H]2[C@@H]3CCC4=CC(=O)C=C[C@]4(C)[C@@]3(F)[C@@H](O)C[C@]2(C)[C@@]1(O)C(=O)CO [Dexamethasone] | 0.576 |
| CCOc1cc(CC(=O)N[C@@H](CC(C)C)c2ccccc2N2CCCCC2)ccc1C(=O)O [Repaglinide] | -12.1 |
| CCCCC(=O)N(Cc1ccc(-c2ccccc2-c2nnn[nH]2)cc1)[C@H](C(=O)O)C(C)C [Valsartan] | -0.58 |

— the supplement of paper PMC9023506
